Most compounds without a hit are left out; they make up all but 2.5% or so of the library.
Cruzain Triton: inhibitors of Trypanosoma cruzi cruzain with detergent; P25779; purified cruzain, Z-FR-AMC fluorescence, 0.01% Triton; Potency, µM, for inactives: max response, negative = inhibition, actives largely listed as inhibitors; actives 0.43% (n = 200,000);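 note: plate controls were neutral wells for no effect and buffer without enzyme for full effect; nearly all actives have a fitted effect of over 40% in size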
Target sequence (P25779 123-467 limits assumed): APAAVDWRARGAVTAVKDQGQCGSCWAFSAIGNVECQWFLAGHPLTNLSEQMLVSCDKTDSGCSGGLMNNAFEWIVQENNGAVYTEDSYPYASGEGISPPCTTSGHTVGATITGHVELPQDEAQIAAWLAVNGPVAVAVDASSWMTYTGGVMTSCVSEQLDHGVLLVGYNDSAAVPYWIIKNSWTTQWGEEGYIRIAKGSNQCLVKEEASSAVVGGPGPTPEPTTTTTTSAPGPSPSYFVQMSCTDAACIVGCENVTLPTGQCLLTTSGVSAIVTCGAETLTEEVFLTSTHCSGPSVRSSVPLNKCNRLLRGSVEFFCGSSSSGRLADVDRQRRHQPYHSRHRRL
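Z-FR-AMC hydrolysis (2 uM substrate) by cruzain (1.5 nM) monitored kinetically at ex 360/em 450 nm after 15 min room-temperature compound exposure; 0.01% Triton X-100, pH 5.5, 5 mM DTT.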
Cruzain inh noDet: cruzain (T. cruzi) inhibition without detergent; P25779; purified cruzain, Z-FR-AMC fluorescence, no detergent; Potency, µM, without a hit: max response, negative = inhibition, most hits filed as inhibitors; actives 2.3% (n = 200,000); AID 1476;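 note: plate controls were enzyme without inhibitor for no effect and buffer without enzyme for full effect; nearly all actives have a fitted effect of over 40% in size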
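Detergent-free condition (0.00005% Triton X-100) in acetate buffer pH 5.5 with DTT. 1.5 nM enzyme and compound were pre-mixed 15 min, then 2 uM Z-FR-AMC substrate added; reaction progress from fluorescence change between first and third reads (60 s).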
An asterisk follows results filed as active; ? = inconclusive; ! = repeats disagree. Calls come from the whole dose curve; as a rule, active = well fitted curve in the direction sought with a large enough effect; inconclusive = small, poorly fitted or top-dose-only effect, or another doubt; inactive = no such curve, though single readings can be large; an effect the other way counts as inactive or inconclusive. Potency is the fitted concentration of half-maximal effect.

SMILES | Cruzain Triton | Cruzain inh noDet
O=C(COc1ccc(/C=N/NS(=O)(=O)c2ccccc2)cc1)Nc1cccc(Cl)c1 | -5% | -14%
COc1ccc(C)cc1S(=O)(=O)NCC(c1ccc(N(C)C)cc1)N1CCc2ccccc21 (centres undefined) | -5% | ?
O=C(COc1cccc(F)c1)N[C@@H](Cc1ccccc1)c1nc2ccccc2[nH]1 | 13µM* | -1%
COC(=O)c1sccc1NC(=O)c1cc(-c2cccc(C)c2)nc2ccccc12 | 0% | 10µM*
CCOc1ccc2nc(NC(=O)CS(=O)(=O)c3ccc(C)cc3)sc2c1 | -8% | ?
O=C(Nc1cccc(F)c1)C1CCN(S(=O)(=O)c2ccc3[nH]c4c(c3c2)CCCCC4)CC1 | 1% | 16µM*
Cn1c(CNC(=O)CSc2n[nH]c(-c3ccccc3)n2)nc2ccccc21 | 3% | 2%
CC(C)c1ccc(OCc2cc(=O)n3c4c(sc3n2)CCCC4)cc1 | 0% | -4%
Cn1c(C(=O)NCc2ccccc2Cl)cc2sc(Cl)cc21 | -6% | -20%
CCOC(=O)c1sc(Nc2nc3c(OC)cccc3s2)cc1C | -13% | -2%
CC1=CC(C)(C)n2c(O)c(N=NC(N)=S)c3c(C)ccc1c32 | ? | 20µM*
CCc1ccc(NCc2cc3cc4c(cc3n(CC(=O)Nc3ccc(Cl)cc3)c2=O)OCO4)cc1 | -1% | 16µM*
CCOC(=O)c1[nH]c(C)c(CCC(=O)Nc2ccccc2OCC)c1C | -1% | 6%
Cc1oc2ccc(OCc3ccc(F)cc3)cc2c1C(=O)O | -3% | -12%
Cc1ccc2nc3nc(NCC4CCCO4)c(C(=O)NC4CCCC4)cc3c(=O)n2c1 (centres undefined) | -17% | 12%
O=C(NCc1ccco1)c1cccc(NC(=O)c2ccccc2)c1 | 2% | 7%
CCOC(=O)c1cc(S(=O)(=O)Nc2ccc(C)cc2Cl)[nH]n1 | -1% | 4%
Cc1cccc(Nc2nnc(SCC(=O)Nc3cccnc3Cl)s2)c1 | 25µM* | 16µM*
COc1cccc(NC(=O)Cn2c(=O)n(CC(=O)NCc3ccc(C)cc3)c(=O)c3sccc32)c1 | -2% | -6%
COc1ccc(CNc2ncnc3c2c(-c2ccccc2)cn3-c2ccccc2)cc1 | 1% | 6%
O=C(/C=C\c1ccc2c(c1)OCO2)Nc1nnc(SCC(=O)OCc2ccccc2)s1 | 0% | 5µM*
O=C(O)[C@H](C1NCCS1)N1C(=O)c2ccccc2C1=O (some centres undefined) | 0% | 8%
O=C(/C=C/c1ccco1)N/C(=C\c1ccccc1)C(=O)NCCc1nc2ccccc2[nH]1 | -18% | -18%
CCc1ccc(CNC(=O)c2cnc(N3CCCCC3)c3ccccc23)cc1 | -19% | -7%
O=C(C/C=N/OCc1ccc(Cl)cc1)c1cnc(-c2ccccc2)s1 | -4% | -30%
SMILES | Cruzain Triton | Cruzain inh noDet
COc1ccc(NC(=S)c2ccc(N(C)C)cc2)cc1 | -4% | 8%
COc1ccc(Br)cc1CNC(=O)c1ccc2c(c1)N(Cc1ccc(C)cc1)CCS2 | -5% | 10µM*
Cc1nc(SCC(=O)Nc2ccccc2C(F)(F)F)c(C#N)c(C)c1CC(=O)c1ccc(Br)cc1 | -1% | -12%
N#Cc1nc(-c2cccc3ccccc23)oc1NCCN1CCOCC1 | -30% | -4%
O=C(Nc1ccc(-c2nc3ccccc3o2)c(O)c1)c1cc(Cl)ccc1Cl | 0% | 12%
CCN(CC)S(=O)(=O)c1cccc(C(=O)OCC(=O)Nc2ccc3c(c2)c2ccccc2n3CC)c1 | -4% | 7.9µM*
Cc1cccc(C)c1NC(=O)c1nc(S(C)(=O)=O)ncc1N(Cc1ccc(C(C)(C)C)cc1)Cc1ccco1 | -2% | -21%
C=CCOC(=O)C1=C(C)NC(SCC(=O)Nc2ccc(C)c(Cl)c2)=C(C#N)C1c1ccco1 (centres undefined) | -7% | 10µM*
Cc1ccc2c(c1)C(c1ccc(F)cc1)N(C(=O)C(C)C)CC(=O)N2 (centres undefined) | 1% | -3%
COc1cccc(NC(=O)c2cn(C3CCCCC3)c(=O)c3c2c2ccccc2n3C)c1 | -7% | ?
O=C1C(Nc2ccccc2)=CC(c2ccc(Br)cc2)N1c1ccccc1 (centres undefined) | -11% | -12%
Cc1ccc(S(=O)(=O)c2cc3c(=O)n4ccccc4nc3n(CC3CCCO3)c2=N)cc1C (centres undefined) | 32µM* | -28%
COc1cccc(-c2nc(-c3ccccc3)no2)c1 | -3% | -1%
Cc1ccc(O)c(C2=Nc3ccccc3N=C(c3ccc([N+](=O)[O-])cc3)C2)c1 | -8% | 20µM*
O=C1CS(=O)(=O)C2(C(=O)N(Cc3ccccc3)c3ccccc32)N1c1ccccc1 (centres undefined) | 1% | ?
COc1ccccc1Nc1nn2c(=O)c3ccc(C(=O)NCCC4=CCCCC4)cc3nc2s1 | -3% | -6%
CCNc1ccc(C(=O)OCC(=O)NCc2ccc(C)cc2)cc1[N+](=O)[O-] | -4% | 2%
CCc1nnc(SCc2ccc(OC)cc2)c2cc3sc(C)cc3n12 | -1% | -2%
O=C(CCc1ccccc1)Nc1ccc(N2CCCCC2)cc1 | -3% | 12%
O=C(c1cnccn1)N1CCC2(CC1)CN(Cc1ccccc1)C2 | 4% | 6%
Cc1ccc(NC(=O)C(Cc2ccccc2)NS(=O)(=O)c2cccs2)cc1Cl (centres undefined) | -1% | 13µM*
COC(=O)c1cccc(C23CC4(C2)[C@H](CN(Cc2cccnc2)[C@@H]4c2ccccc2)C3c2ccc(Cl)nc2)c1 (some centres undefined) | 0% | -1%
COc1cc(OC)cc(C(=O)Nc2ccc3oc(-c4cccc5c(Br)cccc45)nc3c2)c1 | 0% | 2%
CCn1c2ccccc2c2cc(NC(=O)c3ccc(C)c([N+](=O)[O-])c3)ccc21 | -3% | 25µM*
COc1ccc(-n2c(SCC(=O)Nc3ccc([N+](=O)[O-])cc3OC)nc3ccccc32)cc1 | -1% | 7.9µM*
SMILES | Cruzain Triton | Cruzain inh noDet
Cc1ccc(-c2nnn(CC(=O)Nc3ccc(S(=O)(=O)N4CCC(C)CC4)cc3)n2)cc1 | 3% | 10µM*
O=C(/C=C/NNC(=O)c1cccc(Br)c1)c1cccc(Br)c1 | -6% | 7.9µM*
COc1cc2c(cc1OC)C(COc1ccc3c(C)cc(=O)oc3c1)N(C(=O)c1ccccc1C)CC2 (centres undefined) | 14% | -7%
O=c1c2c(-c3ccccc3)csc2ncn1/N=C/c1c2ccccc2cc2ccccc12 | -5% | 10µM*
COc1ccc(NC(=O)C(c2ccccc2)N(C)C(=O)/C=C\c2ccc3c(c2)OCO3)cc1 (centres undefined) | -6% | -13%
CCc1ccc(Nc2sc(C(=O)c3ccccc3)c(N)c2S(C)(=O)=O)cc1 | -10% | -8%
Cc1[nH]c2ccccc2c1/C=N/Nc1ccc([N+](=O)[O-])cc1 | -1% | 25µM*
COc1ccc(C2C(=O)N(C3CCCCC3)CC(=O)N2CCC2=CCCCC2)cc1 (centres undefined) | 1% | -7%
CSc1nc(N(C)CCO)c2sc3nc(-c4ccco4)c4c(c3c2n1)CCC4 | 8.9µM* | -25%
COc1cc2c(cc1OC)C(COc1ccc(F)cc1)N(C(=O)Cc1ccc(F)cc1)CC2 (centres undefined) | 0% | 16%
Cc1ccc(NC(=O)c2nc(S(C)(=O)=O)ncc2N(Cc2cccc(F)c2)Cc2ccco2)cc1C | -3% | ?
Cc1ccc(OCC(=O)Nc2ccc3c(c2)nc(CCNC(=O)c2ccco2)n3C)cc1 | -8% | 6%

Screens deposited in PubChem by National Center for Advancing Translational Sciences (NCATS).
